The list shows a part of the results. Values without a mark were called inactive. Active and inactive are the calls of the source.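 How the source made its calls, unless noted: active means mean inhibition above about 50% when retested at one dose (limit read from the data); inactive means the rest.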

In the first experiment the target is Sentrin-specific protease 7 (Homo sapiens) (UniProt Q9BQF6). In words: SENP7 protease inhibitors, retest, confirmation, biochemical, luminescence, single concentration (AID 488917;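 active means mean inhibition above about 50% in the one-dose retest, limit read from the data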). As to conditions: recombinant SENP7, Z-RLRGG-aminoluciferin luminescence, 40 min; at 12.5 µM; hits give high values.
Sentrin-specific protease 7 (Homo sapiens), sequence (Q9BQF6 706-1050 limits assumed): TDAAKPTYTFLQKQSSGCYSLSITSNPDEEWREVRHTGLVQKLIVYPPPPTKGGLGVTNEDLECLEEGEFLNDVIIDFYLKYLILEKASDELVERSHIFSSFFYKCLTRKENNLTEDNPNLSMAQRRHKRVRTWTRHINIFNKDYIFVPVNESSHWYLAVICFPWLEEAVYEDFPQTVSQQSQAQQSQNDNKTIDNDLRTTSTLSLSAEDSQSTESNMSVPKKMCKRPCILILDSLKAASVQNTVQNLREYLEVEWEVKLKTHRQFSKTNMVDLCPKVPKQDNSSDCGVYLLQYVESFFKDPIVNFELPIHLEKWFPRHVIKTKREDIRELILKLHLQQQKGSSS
Broadly, the inhibition is the relative decrease from the control value, in per cent. As to `CCOC(=O)c1cnc2[nH]c3ccccc3n2c1=O`, the inhibition is 96.4% (active).
On the same count and under the same terms, under `Cc1cc(C(=O)N/N=C/c2ccc(N3CCOCC3)cc2)c(C)o1` stands 98.6% (active); under `COc1ccccc1C(=O)Nc1ccc(NC(=O)c2ccco2)c(C)c1`, 81.2% (active).
The same measure, in the same setting: under `COc1cccc(OCC(O)CNC(=O)c2oc3c(C)c(C)ccc3c2C)c1` (stereo not given) stands -2.1%; under `COCn1c(COc2ccccc2)nc2ccccc21`, 76.4% (active).
Same read-out and setting: under `O=C(OC1CCOC1=O)c1ccc(-c2nc3ccccc3s2)s1` (stereo not given) stands 100% (active); under `Nc1ccccc1/C=N\N=C/c1ccccc1N`, 85.6% (active).
Consider `CC(=O)Oc1ccc2c(=O)oc(-c3ccc([N+](=O)[O-])cc3)nc2c1`, for which the inhibition was -2.9%.
On the same count and under the same terms, under `CCOc1ccc2nc(C(=O)N3CCCC(C)C3)sc2c1` (stereo not given) stands 86.3% (active).
On the same count and under the same terms, under `Clc1ccc(Nc2ccc3ccccc3n2)cc1` stands 97.8% (active); under `COC(=O)c1ccc(NCC(=O)c2ccccc2)cc1`, 103% (active).
Turning to `CCOC(=O)/C(C#N)=C/c1ccc(N2CCCCC2)cc1`, the inhibition is 65% (active).
On the same count and under the same terms, under `c1ccc(-c2cc(-c3ccccc3)[nH]n2)cc1` stands 85.8% (active).

In a further experiment the target is Caspase-3 (Homo sapiens) (UniProt P42574). The experiment in a line: caspase-3 protease inhibitors, confirmation, selectivity assay for SENP inhibitor project, biochemical, single concentration (AID 488918;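 active means mean inhibition above about 50%, limit read from the data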;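 further: plate controls were enzyme with DMSO for no effect and wells without caspase-3 for full effect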). As to conditions: purified caspase-3, Z-DEVD-aminoluciferin luminescence, 60 min; at 12.5 µM; hits give high values.
Caspase-3 (Homo sapiens), sequence (P42574 28-227 limits assumed): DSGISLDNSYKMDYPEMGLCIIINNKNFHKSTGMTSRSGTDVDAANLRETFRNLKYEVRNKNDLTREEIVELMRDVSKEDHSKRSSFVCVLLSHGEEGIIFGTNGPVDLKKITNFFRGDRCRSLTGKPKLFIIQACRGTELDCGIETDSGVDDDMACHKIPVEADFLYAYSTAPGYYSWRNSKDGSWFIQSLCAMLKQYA
As to `Cc1ccc(F)c(NC(=O)CCc2ccccc2)c1`, the inhibition is 60.7% (active).
Turning to `CN(CCO)c1ccc(/C=N/Nc2nncc3ccccc23)cc1`, the inhibition is 98.7% (active).
Same read-out and setting: under `C/C(=C\C(=O)c1ccccc1)Nc1cccc(O)c1` stands 39.4%; under `O=c1c(-c2cccc(Cl)c2)c[nH]n1-c1ccccc1`, 76.2% (active); under `COCCN(CCOC)c1nc(N)c2c(N)nc3c(c2c1C#N)CC(=O)N3Cc1ccc(Cl)cc1`, 3.6%.
Still for that read-out and setting: under `O=C(Nc1ccccc1)c1cc2ccccc2[nH]1` stands -4.8%; under `Cc1cccc(NS(=O)(=O)c2cccc(C(=O)NNC(=O)c3ccccc3O)c2)c1`, 56.8% (active); under `CC(=O)Oc1ccc2c(c1)C(=O)c1ccccc1C2=O`, 57.6% (active).
With `Cc1ccn2cc(-c3nonc3C)cc2c1`, the inhibition was 73.7% (active).
`CC(C)Cc1cc(C(=O)Nc2cc(Br)ccc2O)no1`: the inhibition is 15.4%.
Take `Cc1nonc1C(=O)N/N=C/c1ccc(O)cc1`: the inhibition is 99.4% (active).
Take `Cc1cccc(OC(=O)c2sc3ncn(C)c(=O)c3c2C)c1`: the inhibition is 14.4%.
Same read-out and setting: under `Cc1cccc(Nc2nc(-c3ccccc3)cs2)n1` stands 67.1% (active); under `O=C(/C=C/c1ccco1)Nc1ccc(Oc2ccccc2)cc1`, 40.7%.
As for `Cc1[nH]n(-c2ccc([N+](=O)[O-])cc2)c(=O)c1C=NCCN1CCN(C(=O)c2ccccc2F)CC1`, the inhibition is 37.1%.
Same read-out and setting: under `COc1ccc(NC(=O)Nc2cccc3cccnc23)cc1` stands 70.7% (active).
Still for that read-out and setting: under `Nc1ccc(-c2nnc(-c3ccccc3)o2)cc1` stands 65.7% (active).
On the same count and under the same terms, under `O=C(Nc1ccccc1)Nc1ccccc1C(=O)NCc1ccco1` stands 63.9% (active).
As to `CCOC(=O)c1cnc2[nH]c3ccccc3n2c1=O`, the inhibition was 94.2% (active).
Still for that read-out and setting: under `Cc1cc(C(=O)N/N=C/c2ccc(N3CCOCC3)cc2)c(C)o1` stands 95.4% (active); under `COc1ccccc1C(=O)Nc1ccc(NC(=O)c2ccco2)c(C)c1`, 82.5% (active); under `COc1cccc(OCC(O)CNC(=O)c2oc3c(C)c(C)ccc3c2C)c1` (stereo not given), -3.9%.
On to `COCn1c(COc2ccccc2)nc2ccccc21`, for which the inhibition was 74.2% (active).
Same read-out and setting: under `O=C(OC1CCOC1=O)c1ccc(-c2nc3ccccc3s2)s1` (stereo not given) stands 96.3% (active); under `Nc1ccccc1/C=N\N=C/c1ccccc1N`, 68.3% (active).
For the compound `CC(=O)Oc1ccc2c(=O)oc(-c3ccc([N+](=O)[O-])cc3)nc2c1`, the inhibition is -2.9%.
Same read-out and setting: under `CCOc1ccc2nc(C(=O)N3CCCC(C)C3)sc2c1` (stereo not given) stands 62.5% (active); under `Clc1ccc(Nc2ccc3ccccc3n2)cc1`, 48.8%; under `COC(=O)c1ccc(NCC(=O)c2ccccc2)cc1`, 96% (active).
On the same count and under the same terms, under `CCOC(=O)/C(C#N)=C/c1ccc(N2CCCCC2)cc1` stands 30.2%.
For `c1ccc(-c2cc(-c3ccccc3)[nH]n2)cc1`, the inhibition was 38%.

Test system in another experiment: not listed separately
The experiment in a line: luciferase luminescence interference by compounds, confirmation, artefact control for SENP inhibitor project, biochemical, single concentration, SENP8 reaction pre-completed (AID 488919).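 Further: plate controls were DMSO wells with completed reaction for no effect and substrate without enzyme for full effect.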 As to conditions: Pre-incubated SENP8/Z-RLRGG-aminoluciferin, at 12.5 µM, hits give high values.
With `Cc1ccc(F)c(NC(=O)CCc2ccccc2)c1`, the inhibition was 44.8%.
On to `CN(CCO)c1ccc(/C=N/Nc2nncc3ccccc23)cc1`, for which the inhibition was 93.4% (active).
The same measure, in the same setting: under `C/C(=C\C(=O)c1ccccc1)Nc1cccc(O)c1` stands 66.4% (active); under `O=c1c(-c2cccc(Cl)c2)c[nH]n1-c1ccccc1`, 63.8% (active); under `COCCN(CCOC)c1nc(N)c2c(N)nc3c(c2c1C#N)CC(=O)N3Cc1ccc(Cl)cc1`, -3.7%.
The same measure, in the same setting: under `O=C(Nc1ccccc1)c1cc2ccccc2[nH]1` stands 8.3%; under `Cc1cccc(NS(=O)(=O)c2cccc(C(=O)NNC(=O)c3ccccc3O)c2)c1`, 49.9%.
Regarding `CC(=O)Oc1ccc2c(c1)C(=O)c1ccccc1C2=O`, the inhibition is 25.6%.
Still for that read-out and setting: under `Cc1ccn2cc(-c3nonc3C)cc2c1` stands 33%.
Same read-out and setting: under `CC(C)Cc1cc(C(=O)Nc2cc(Br)ccc2O)no1` stands 7.1%.
Still for that read-out and setting: under `Cc1nonc1C(=O)N/N=C/c1ccc(O)cc1` stands 66.2% (active); under `Cc1cccc(OC(=O)c2sc3ncn(C)c(=O)c3c2C)c1`, -2.4%; under `Cc1cccc(Nc2nc(-c3ccccc3)cs2)n1`, 49.5%.
In the case of `O=C(/C=C/c1ccco1)Nc1ccc(Oc2ccccc2)cc1`, the inhibition was 38.3%.
The same measure, in the same setting: under `Cc1[nH]n(-c2ccc([N+](=O)[O-])cc2)c(=O)c1C=NCCN1CCN(C(=O)c2ccccc2F)CC1` stands 49.3%; under `COc1ccc(NC(=O)Nc2cccc3cccnc23)cc1`, 78.5% (active); under `Nc1ccc(-c2nnc(-c3ccccc3)o2)cc1`, 35.7%.
As to `O=C(Nc1ccccc1)Nc1ccccc1C(=O)NCc1ccco1`, the inhibition was 66.7% (active).
For the compound `CCOC(=O)c1cnc2[nH]c3ccccc3n2c1=O`, the inhibition was 65.2% (active).
The same measure, in the same setting: under `Cc1cc(C(=O)N/N=C/c2ccc(N3CCOCC3)cc2)c(C)o1` stands 49.9%; under `COc1ccccc1C(=O)Nc1ccc(NC(=O)c2ccco2)c(C)c1`, 58.6% (active).
Consider `COc1cccc(OCC(O)CNC(=O)c2oc3c(C)c(C)ccc3c2C)c1` (stereo not given), for which the inhibition is -0.9%.
Same read-out and setting: under `COCn1c(COc2ccccc2)nc2ccccc21` stands 56% (active); under `O=C(OC1CCOC1=O)c1ccc(-c2nc3ccccc3s2)s1` (stereo not given), 83.8% (active).
The same measure, in the same setting: under `Nc1ccccc1/C=N\N=C/c1ccccc1N` stands 3.9%; under `CC(=O)Oc1ccc2c(=O)oc(-c3ccc([N+](=O)[O-])cc3)nc2c1`, -4.7%; under `CCOc1ccc2nc(C(=O)N3CCCC(C)C3)sc2c1` (stereo not given), 66.4% (active).
On the same count and under the same terms, under `Clc1ccc(Nc2ccc3ccccc3n2)cc1` stands 71.2% (active); under `COC(=O)c1ccc(NCC(=O)c2ccccc2)cc1`, 60.5% (active).
As to `CCOC(=O)/C(C#N)=C/c1ccc(N2CCCCC2)cc1`, the inhibition was 10.6%.
Same read-out and setting: under `c1ccc(-c2cc(-c3ccccc3)[nH]n2)cc1` stands 71.4% (active).

Values taken from PubChem BioAssay.
